# Source: PMC4336329 (PLoS ONE, 2015)
# The whole screen tested about 310,000 compounds, of which about 14,000 (4.5%) showed an effect of 50% or more. Effects have a minus sign here. This is one part of a sample in which strong results are shown more often than they occur.
# Target: human ether-à-go-go-related gene (hERG) potassium channel (human, UniProt Q12809)
# Assay: primary screen, population patch clamp on CHO cells stably expressing hERG; higher = less effect of the substance
# 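Further: peak tail current of the secondary pulse compared with the same well before compound.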
# Chain of human ether-à-go-go-related gene (hERG) potassium channel (Q12809 whole entry, looked up): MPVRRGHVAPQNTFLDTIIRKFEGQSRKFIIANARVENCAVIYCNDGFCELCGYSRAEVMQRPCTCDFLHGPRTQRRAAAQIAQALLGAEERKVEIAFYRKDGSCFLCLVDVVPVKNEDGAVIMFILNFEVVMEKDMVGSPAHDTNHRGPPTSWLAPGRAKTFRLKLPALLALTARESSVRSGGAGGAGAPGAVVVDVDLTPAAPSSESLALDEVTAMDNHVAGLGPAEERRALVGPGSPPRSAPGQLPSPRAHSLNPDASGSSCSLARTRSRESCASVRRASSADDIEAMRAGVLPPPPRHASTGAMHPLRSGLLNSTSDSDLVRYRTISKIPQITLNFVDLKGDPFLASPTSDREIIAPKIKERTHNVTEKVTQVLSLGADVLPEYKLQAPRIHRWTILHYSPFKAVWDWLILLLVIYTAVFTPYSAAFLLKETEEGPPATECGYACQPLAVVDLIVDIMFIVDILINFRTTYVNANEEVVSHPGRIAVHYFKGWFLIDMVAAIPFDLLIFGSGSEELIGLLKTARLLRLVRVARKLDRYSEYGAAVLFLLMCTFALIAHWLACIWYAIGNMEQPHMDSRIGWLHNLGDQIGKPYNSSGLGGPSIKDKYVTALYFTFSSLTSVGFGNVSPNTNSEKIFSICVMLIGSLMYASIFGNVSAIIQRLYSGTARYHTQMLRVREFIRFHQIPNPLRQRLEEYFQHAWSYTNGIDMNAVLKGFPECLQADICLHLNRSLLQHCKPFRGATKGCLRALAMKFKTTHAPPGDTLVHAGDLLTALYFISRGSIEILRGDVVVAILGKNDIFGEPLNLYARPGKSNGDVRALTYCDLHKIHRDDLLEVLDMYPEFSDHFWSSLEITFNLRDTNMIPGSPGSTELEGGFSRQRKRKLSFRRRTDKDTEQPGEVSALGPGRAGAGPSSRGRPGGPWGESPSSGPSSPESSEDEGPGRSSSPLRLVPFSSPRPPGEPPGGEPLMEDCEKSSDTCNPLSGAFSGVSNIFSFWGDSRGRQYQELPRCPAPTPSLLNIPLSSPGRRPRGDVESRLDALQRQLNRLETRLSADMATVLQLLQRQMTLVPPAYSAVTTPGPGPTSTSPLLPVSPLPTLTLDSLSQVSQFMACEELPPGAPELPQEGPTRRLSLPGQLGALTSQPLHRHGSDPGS
row,Compound,"hERG current change (%, negative = inhibition) at 10uM [%]"
1,O=C(Cc1ccccc1)N1CCN(CC2CC=CCC2)CC1 (stereo not shown),-3.05
2,COc1ccc(Cl)cc1Nc1nc(-c2cccnc2)cs1,5.19
3,CCc1ccc(CCOc2ccc(CC3SC(=O)NC3=O)cc2)nc1.Cl (stereo not shown),4.26
4,CS(=O)(=O)c1ccc(Cl)c(NC(=O)C2CC(=O)N(Cc3ccco3)C2)c1 (stereo not shown),9.79
5,CC(=O)N1CCc2c(sc(NC(=O)CCS(=O)(=O)c3ccccc3)c2C(N)=O)C1,5.3
6,Cn1c(=O)c2cc(S(=O)(=O)NCCC(=O)NCCC3=CCCCC3)ccc2n(C)c1=O,-15.8
7,O=C(O)COc1ccccc1/C=N/NC(=O)CSc1nc2ccccc2s1,9.71
8,Cc1ncoc1C(=O)NC1CC(C)(C)Cc2c1cnn2-c1ccc(F)cc1 (stereo not shown),-20.7
9,COc1ccccc1NC(=O)C1CCCN(c2nc(C)cc(C)n2)C1 (stereo not shown),-10
10,CC1CCCCC1NC(=O)C1CCN(c2c3c(nc4ncnn24)CCC3)CC1 (stereo not shown),4.49
11,O=C(CSc1ccc(-c2cccnc2)nn1)N1CCCCCC1,23.2
12,c1ccc(-n2ncc3c(NCCCN4CCOCC4)ncnc32)cc1,-11
13,COc1cccc(NC(=O)CN(C)C(C)C(=O)Nc2ccc(S(=O)(=O)N3CCCC3)cc2)c1 (stereo not shown),-0.933
14,Cl.OCCNCc1cccc(OCc2ccccc2Cl)c1,-17.6
15,Cc1nc2c(c3c1[nH]c1ccccc13)C(=O)CC(C)(C)C2,-0.41
16,CN(CC(=O)Nc1ccccc1Cl)C(=O)c1ccc(COc2ccccc2)cc1,-12.9
17,CC/C(=N\O)C(C)(C)/[N+]([O-])=C/c1ccc(Br)cc1,5.28
18,Cc1c(Cl)cccc1Nc1nc(N)nc(CN2CCCCCC2)n1,-74.6
19,COc1cccc(N2CCN(C(=O)c3ccc(-c4ccccc4)cc3)CC2)c1,-49.5
20,O=C(C1CCCN(c2ncnc3c2nc2n3CCCCC2)C1)N1CCN(c2ccc(F)cc2)CC1 (stereo not shown),-66.8
21,O=C(C1CCCN(S(=O)(=O)c2ccc(F)cc2)C1)N1CCCC1 (stereo not shown),5.78
22,CC(=O)Nc1nc(CC(C)C)cc(-c2ccccc2)c1C#N,4.98
23,Cc1ccc(NC(=O)c2cccs2)cc1NC(=O)c1cccc(F)c1,5.36
24,Cc1ccc(C(=O)NC(=S)NCc2cccnc2)cc1,-7.52

row,Compound,"hERG current change (%, negative = inhibition) at 10uM [%]"
1,O=C(NCC(=O)N1CCN(c2ncc(C(F)(F)F)cc2Cl)CC1)c1ccc(Br)o1,-50.6
2,O=C(CSc1nnc(-c2cccs2)n1-c1ccccc1)NCc1ccc2c(c1)OCO2,-43.7
3,COc1ccc(NC(=S)N2CCN(Cc3ccccc3)CC2)c(OC)c1,-5.79
4,O=C(COC(=O)c1ccc2ncsc2c1)NCc1ccc(Cl)cc1,-4.62
5,Cc1cccc(NC(=O)CSCC(=O)N2CCN(C(=O)c3ccco3)CC2)c1,-30.5
6,Cc1cc(C)n(C(=O)COc2c(C)cccc2C)n1,11
7,Cc1ccc(C(=O)c2oc3ccccc3c2N)cc1,-7.77
8,CCOC(=O)N1CCC(NC(=O)c2ccc(CS(=O)(=O)c3ccc(OC)cc3)o2)CC1,-33.4
9,CSc1cccc(NC(=S)N(CCCN2CCCC2)Cc2cccs2)c1,-63.7
10,COc1cc(OC)nc(Oc2ccccc2C(=O)Oc2cccc(C)c2)n1,7.95
11,CCOc1ccc(CSC2=NCCN2)cc1[N+](=O)[O-].Cl,-83.5
12,Cc1ccc(-n2nc3c(=O)n(CC(=O)NCc4ccc(C)o4)nc(C)c3c2C)cc1,13.1
13,COc1ccc(OC)c(CCNC(=O)c2ccc(CS(=O)Cc3ccc(Cl)cc3)o2)c1 (stereo not shown),-31
14,O=C(NNS(=O)(=O)c1ccccc1)c1cc2cc3ccccc3nc2s1,-10.4
15,CCOCCCNC(=O)c1cc2cc3cc(OC)ccc3nc2o1,-7.74
16,Cc1ccc(-n2ncc3c2CCCC3NC(=O)c2ccoc2)cc1C (stereo not shown),-79.2
17,O=C(COc1ccccc1)N1CCN(c2nnc(-c3ccccc3)c3ccccc23)CC1,-65.3
18,CC(C)(C)c1csc(NC(=O)c2ccncc2)n1,-33.7
19,CC(C)CCNC(=O)c1cccc(S(=O)(=O)N2CCc3ccccc32)c1,2.44
20,CC(C)N(C(=O)COC(=O)CNC(=O)c1ccc(Br)cc1)c1ccccc1,-15.5
21,CCN(CC)CCCNC(=O)CNC(=O)c1nn(-c2ccc(OC)cc2)c(=O)c2ccccc12,23.8
22,O=C(N/C(=C/c1cccnc1)C(=O)N1CCOCC1)c1ccco1,6.59
23,Cn1cc(C(=O)OCC(=O)Nc2ccccc2)c2ccccc21,-8.39
24,NC(=O)C1CC(=O)N(c2ccc(OCc3ccc([N+](=O)[O-])cc3)cc2)C1 (stereo not shown),-30.8

row,Compound,"hERG current change (%, negative = inhibition) at 10uM [%]"
1,Cc1ccc(Nc2nc3ccccc3n3cnnc23)cc1C,15.5
2,OCC1(CCOc2ccccc2)CCN(Cc2ccc(OC(F)F)cc2)CC1,-79
3,COc1ccc(C(=O)c2coc3ccc(OC(C)=O)cc23)cc1,24.9
4,CCOC(=O)N1CCN(S(=O)(=O)c2ccc(C(=O)N(CCN(C)C)c3nc4ccc(Cl)cc4s3)cc2)CC1.Cl,-28.5
5,O=C(Nc1cccc(-c2cccc(F)c2)c1)C1CCN(Cc2ccco2)CC1,-67.5
6,COc1ccc(N2CCN(C(=O)CCNC(=O)Cn3ccc4ccccc4c3=O)CC2)cc1,-8.61
7,CCN(CC)c1ccc(NC(=O)c2ccc(=O)[nH]c2)cc1S(=O)(=O)Nc1ccc(OC)cc1,-7.22
8,Cc1ccn2c(Nc3ccc4c(c3)OCO4)c(-c3ccccn3)nc2c1,-67.4
9,COc1ccc2cc3cc(C(=O)NCCN4CCc5ccccc5C4)oc3nc2c1,-63.3
10,COC(=O)C1=C(N)Oc2c(oc(CO)cc2=O)C1c1ccc(F)cc1 (stereo not shown),-7.85
11,CCOC(=O)c1ccc(NC(=S)N(CCCN2CCCC(C)C2)Cc2ccco2)cc1 (stereo not shown),-70.9
12,Cl.c1ccc(-c2csc(=Nc3cccnc3)n2CC2CCCO2)cc1 (stereo not shown),-31.4
13,O=C(CN1CCN(Cc2ccc(F)cc2Cl)C1=O)NCCCN1CCOCC1,-2.72
14,S=C1NC(c2ccccc2)=CC(c2ccccc2)N1 (stereo not shown),6.64
15,CC1CCCN(CCOCCSc2ccccc2)C1.O=C(O)C(=O)O (stereo not shown),-34.5
16,COc1ccc(OC)c(Nc2cc(C)nc3ccc(C)cc23)c1,-68.6
17,CCN1CCCC1CNC(=O)C(=O)Nc1ccccc1 (stereo not shown),-9.35
18,CCN1CCCC1CNC(=O)C(=O)Nc1ccc(OC)cc1 (stereo not shown),-5.95
19,c1nc(N2CCOCC2)c2c3c(sc2n1)CCCC3,-7.14
20,CCCCNC(=O)C1CCN(S(=O)(=O)c2ccc3c(c2)CC(C)N3C(=O)C2CC2)CC1 (stereo not shown),1.16
21,CC(=NCCN1CCN(C(C)=C2C(=O)c3ccccc3C2=O)CC1)C1=C(O)CC(C)(C)CC1=O,-50.5
22,O=C(COC(=O)c1ncc(Cl)c(Cl)c1Cl)NCc1ccccc1,2.42
23,O=C(O)CCNC(=O)OCC1c2ccccc2-c2ccccc21,-6.49
24,CCC(=NCCCN(CC)CC)c1c(O)n(C2CCCCC2)c(=O)[nH]c1=O,-52.9

row,Compound,"hERG current change (%, negative = inhibition) at 10uM [%]"
1,CNC(=O)C(=O)NCC1CCCN1S(=O)(=O)c1cccs1 (stereo not shown),12.4
2,O=c1c(C=NCCN2CCNCC2)c(-c2ccccc2)[nH]n1-c1ccc([N+](=O)[O-])cc1,-66.4
3,c1coc(C2Nc3ccccc3C3OCCC23)c1 (stereo not shown),6.63
4,COc1cccc(C(=O)N/N=C(/c2ccccc2)c2ccccn2)c1,6.88
5,CC(Sc1nnc(CN2CCCC2)n1Cc1ccccc1)C(=O)Nc1ccccc1 (stereo not shown),-43.1
6,CCc1ccc(C(=O)N2CCC(c3nc4ccccc4s3)CC2)cc1,-71.9
7,COc1cccc(CN2CCNC(=O)C2CC(=O)O)c1OC (stereo not shown),11.4
8,Br.Cc1ccc(S(=O)(=O)CCSC(=N)N)cc1,13.1
9,CCn1c(CNC(=O)c2ccc3c(c2)OCO3)nnc1SCC(=O)Nc1ccccc1F,-6.31
10,CCS(=O)(=O)N1N=C(c2cccc(NS(C)(=O)=O)c2)CC1c1ccccc1 (stereo not shown),-16.9
11,COc1ccccc1Oc1ccc(S(=O)(=O)N2CCN(C)CC2)cc1,-1.98
12,COc1ccc(C(=O)C2CCCN(C(=O)Cc3c(C)noc3C)C2)cc1OC (stereo not shown),-3.81
13,O=C(CN1C(=O)NC(c2ccccc2)(c2ccccc2)C1=O)N1CCOCC1,0.969
14,Cn1nc(C(=O)Nc2ccccc2N2CCOCC2)ccc1=O,-24.4
15,C/C(=N\N=C1\NC(=O)C(CC(=O)Nc2ccc(Cl)cc2)S1)c1ccco1 (stereo not shown),13
16,O=C(COC(=O)c1ccc(Cl)nc1)NC1CCCCCC1,-5.25
17,Cn1c(SCC(=O)Nc2ccc(Cl)cn2)nnc1C1CC1,-3.25
18,N#Cc1c(N)c(C(=O)c2ccc(Cl)cc2)n2c1CCC2,5.5
19,CCN(C(=O)c1cc2c(=O)[nH]c3ccc(C)cc3c2s1)c1ccc(OC)cc1,9.09
20,COc1ccc(C2=NOC(Cn3nc(C(=O)NCc4ccco4)cc3-c3ccccc3)C2)cc1 (stereo not shown),-68.2
21,CCCSc1nnc2n(-c3ccccc3OC)c(=O)c3c4c(sc3n12)CCC4,-56.8
22,COC(=O)C1=C(C(=O)OC)[C@@H]2N(C)c3ccc(OC)cc3[C@@]23C[C@@H](C(=O)OC)N(C(=O)c2ccco2)C3=N1,-50.6
